Results from the supplement of paper PMC10849652.
The full data set covers some 7,900 targets. This sample favours those with a hit. About 0.6% of all pairs of compound and target were hits.

Columns and labels:
Experiment in all cases: log2 fold change, soluble protein after heating vs DMSO (PISA); higher = thermal stabilisation; K562 cells, 10 uM, 30 min; active = over 0.2 and 3.5 SD of the protein, either way, in both replicates (recomputed)
IRAK-1-4 Inhibitor I = compound: C1COCCN1CCN2C3=CC=CC=C3N=C2NC(=O)C4=CC(=CC=C4)[N+](=O)[O-] [IRAK-1-4 Inhibitor I]
Procedure, shortened: (§1)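 K562 cells at 2×10^6 cells/mL were treated with 10 μM compound for 30 min. Aliquots were heated for 3 min across 48°C-58°C, pooled, and extracted in PBS with 0.5% NP-40 at 4°C; soluble protein was the supernatant after 21,000xg for 90 min. Soluble protein was quantified by TMTpro 16plex LC-MS/MS with channel sums equalised, and reported as log2 fold change in thermal stability against DMSO controls, with values from duplicates.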

ibrutinib = compound: C=CC(=O)N1CCC[C@@H](n2nc(-c3ccc(Oc4ccccc4)cc3)c3c(N)ncnc32)C1 [ibrutinib]
Procedure, shortened: as §1

[1] = compound: CC(=O)c1cnc2ccc(-c3cc(Cl)c(O)c(Cl)c3)nc2c1N[C@H]1CC[C@H](CN(C)C)CC1
Procedure, shortened: as §1

ralimetinib = compound: CC(C)(C)Cn1c(N)nc2ccc(-c3[nH]c(C(C)(C)C)nc3-c3ccc(F)cc3)nc21 [ralimetinib]
Procedure, shortened: as §1

[2] = compound: CC(C)(O)CC(=O)NCCn1ccc2ncnc(Nc3ccc(Oc4cccc(C(F)(F)F)c4)c(Cl)c3)c21
Procedure, shortened: as §1

[3] = compound: CC(C)C1=C2N=C(C=C(N2N=C1)NCC3=CC=CC=C3)NCCCCCCN
Procedure, shortened: as §1

[4] = compound: CC(C)C[C@@H](C=O)NC(=O)[C@H](CC(C)C)NC(=O)[C@H](CC(C)C)NC(=O)OCc1ccccc1
Procedure, shortened: as §1

pinometostat = compound: CC(C)N(C[C@H]1O[C@@H](n2cnc3c(N)ncnc32)[C@H](O)[C@@H]1O)[C@H]1C[C@@H](CCc2nc3cc(C(C)(C)C)ccc3[nH]2)C1 [pinometostat]
Procedure, shortened: as §1

[5] = compound: CC1=C(C(CC(=O)N1)C2=CC=C(C=C2)C(F)(F)F)C(=O)NC3=C(C=C4C(=C3)C=NN4)F
Procedure, shortened: as §1

[6] = compound: CC1=C(C2=C(C=C1)C(=O)C3=CC=CC=C3N2CCCN)C
Procedure, shortened: as §1

[7] = compound: CC1=C(C=C(C=C1)NC(=O)C2=CC(=CC=C2)C(C)(C)C#N)NC3=CC4=C(C=C3)N=CN(C4=O)C
Procedure, shortened: as §1

[8] = compound: CC1=C(C=C(C=C1)NC(=O)C2=CC(=CC=C2)N(C)C)NC(=O)C3=CC=C(C=C3)O
Procedure, shortened: as §1

[9] = compound: CC1=CC=C(C=C1)SC2=C3C=C(SC3=CN=C2)C(=O)N
Procedure, shortened: as §1

[10] = compound: CC1=NC(=CC=C1)C2=C(N=C(N2)C(C)(C)C)C3=CC4=NC=CN=C4C=C3
Procedure, shortened: as §1

Nexturastat A = compound: CCCCN(Cc1ccc(C(=O)NO)cc1)C(=O)Nc1ccccc1 [Nexturastat A]
Procedure, shortened: as §1

vemurafenib = compound: CCCS(=O)(=O)Nc1ccc(F)c(C(=O)c2c[nH]c3ncc(-c4ccc(Cl)cc4)cc23)c1F [vemurafenib]
Procedure, shortened: as §1

[11] = compound: CCCS(=O)(=O)Nc1ccc(F)c(C(=O)c2c[nH]c3ncc(Cl)cc23)c1F
Procedure, shortened: as §1

[12] = compound: CCCc1cc(C)[nH]c(=O)c1CNC(=O)c1cc(-c2ccnc(N3CCN(C)CC3)c2)cc2c1cnn2C(C)C
Procedure, shortened: as §1

givinostat = compound: CCN(CC)Cc1ccc2cc(COC(=O)Nc3ccc(C(=O)NO)cc3)ccc2c1 [givinostat]
Procedure, shortened: as §1

barasertib = compound: CCN(CCCOc1ccc2c(Nc3cc(CC(=O)Nc4cccc(F)c4)[nH]n3)ncnc2c1)CCOP(=O)(O)O [barasertib]
Procedure, shortened: as §1

Measured: log2 fold change

GGT7 (UniProt Q9UJ14)
inactive: IRAK-1-4 Inhibitor I 0.04 | ibrutinib 0.038 | [1] 0.02 | ralimetinib -0.046 | [2] 0.015 | [3] 0.095 | [4] 0.001 | pinometostat -0.005 | [5] -0.015 | [6] -0.031 | [7] -0.125 | [8] 0 | [9] 0.07 | [10] -0.008 | Nexturastat A 0.032 | vemurafenib 0.112 | [11] -0.011 | [12] 0.033 | givinostat 0.019 | barasertib 0.061

GLCCI1 (UniProt Q86VQ1)
UniProt Q86VQ1, sequence (Q86VQ1 whole entry, looked up): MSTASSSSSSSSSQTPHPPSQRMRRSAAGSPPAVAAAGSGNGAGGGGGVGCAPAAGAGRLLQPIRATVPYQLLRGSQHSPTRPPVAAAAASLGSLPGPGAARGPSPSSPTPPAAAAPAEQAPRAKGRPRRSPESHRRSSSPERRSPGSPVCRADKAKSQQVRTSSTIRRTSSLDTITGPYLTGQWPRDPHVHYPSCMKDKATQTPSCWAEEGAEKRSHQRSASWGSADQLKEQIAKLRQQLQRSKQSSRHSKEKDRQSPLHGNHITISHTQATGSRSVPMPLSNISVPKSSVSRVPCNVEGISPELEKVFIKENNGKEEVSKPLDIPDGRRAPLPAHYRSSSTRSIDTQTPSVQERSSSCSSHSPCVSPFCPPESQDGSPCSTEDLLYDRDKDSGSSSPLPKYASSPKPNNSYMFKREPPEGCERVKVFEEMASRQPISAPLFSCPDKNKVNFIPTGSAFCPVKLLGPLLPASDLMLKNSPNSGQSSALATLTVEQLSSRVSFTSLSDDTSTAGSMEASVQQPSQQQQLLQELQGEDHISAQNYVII
inactive: IRAK-1-4 Inhibitor I 0.062 | ibrutinib 0.013 | [1] -0.131 | ralimetinib 0.001 | [2] -0.012 | [3] 0.075 | [4] 0.017 | pinometostat -0.03 | [5] 0.098 | [6] -0.013 | [7] 0.037 | [8] 0.104 | [9] -0.029 | [10] 0.028 | Nexturastat A 0 | vemurafenib -0.007 | [11] -0.035 | [12] 0.033 | givinostat 0.045 | barasertib -0.075

HIC2 (UniProt Q96JB3)
UniProt Q96JB3, sequence (Q96JB3 whole entry, looked up): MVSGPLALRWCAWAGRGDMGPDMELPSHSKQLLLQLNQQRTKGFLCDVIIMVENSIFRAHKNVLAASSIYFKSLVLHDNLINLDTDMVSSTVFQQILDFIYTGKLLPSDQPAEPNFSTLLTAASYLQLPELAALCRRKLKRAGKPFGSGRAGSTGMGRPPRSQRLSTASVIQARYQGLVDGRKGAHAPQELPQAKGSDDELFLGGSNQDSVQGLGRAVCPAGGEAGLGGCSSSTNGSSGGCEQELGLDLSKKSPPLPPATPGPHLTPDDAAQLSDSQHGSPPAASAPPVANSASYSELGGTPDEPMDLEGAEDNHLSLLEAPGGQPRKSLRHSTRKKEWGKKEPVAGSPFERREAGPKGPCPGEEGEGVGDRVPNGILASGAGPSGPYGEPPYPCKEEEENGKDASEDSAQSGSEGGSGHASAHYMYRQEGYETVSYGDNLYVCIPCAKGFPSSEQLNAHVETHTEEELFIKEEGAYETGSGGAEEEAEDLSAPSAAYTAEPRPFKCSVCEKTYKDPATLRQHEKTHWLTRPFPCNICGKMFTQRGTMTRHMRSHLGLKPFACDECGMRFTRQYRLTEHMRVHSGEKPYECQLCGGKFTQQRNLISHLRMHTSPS
inactive: IRAK-1-4 Inhibitor I -0.073 | ibrutinib 0.123 | [1] 0.024 | ralimetinib 0.218 | [2] 0.065 | [3] -0.07 | [4] -0.03 | pinometostat 0.143 | [5] 0.015 | [6] 0.088 | [7] 0.039 | [8] 0.028 | [9] -0.005 | [10] -0.093 | Nexturastat A 0.131 | vemurafenib 0.009 | [11] 0.123 | [12] -0.005 | givinostat -0.035 | barasertib -0.033

GATA1 (UniProt P15976)
UniProt P15976, sequence (P15976 whole entry, looked up): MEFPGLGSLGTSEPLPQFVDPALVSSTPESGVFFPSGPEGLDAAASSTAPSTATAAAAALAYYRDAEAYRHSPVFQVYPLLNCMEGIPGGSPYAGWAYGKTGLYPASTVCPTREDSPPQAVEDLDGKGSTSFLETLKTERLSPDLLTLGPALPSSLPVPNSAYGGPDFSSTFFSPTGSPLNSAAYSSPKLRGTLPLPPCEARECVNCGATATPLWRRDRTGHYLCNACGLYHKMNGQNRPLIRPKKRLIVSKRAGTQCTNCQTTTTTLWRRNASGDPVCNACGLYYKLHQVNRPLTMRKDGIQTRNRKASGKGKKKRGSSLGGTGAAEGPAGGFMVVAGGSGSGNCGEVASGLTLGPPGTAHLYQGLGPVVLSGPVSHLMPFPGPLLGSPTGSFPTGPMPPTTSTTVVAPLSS
active: [6] -0.368
inactive: IRAK-1-4 Inhibitor I 0.038 | ibrutinib 0.015 | [1] 0.051 | ralimetinib 0.041 | [2] 0.027 | [3] 0.047 | [4] 0.088 | pinometostat 0.027 | [5] 0.081 | [7] -0.05 | [8] 0.02 | [9] -0.085 | [10] -0.029 | Nexturastat A -0.104 | vemurafenib -0.06 | [11] -0.035 | [12] -0.003 | givinostat -0.047 | barasertib -0.034

GEMIN6 (UniProt Q8WXD5)
UniProt Q8WXD5, sequence (Q8WXD5 whole entry, looked up): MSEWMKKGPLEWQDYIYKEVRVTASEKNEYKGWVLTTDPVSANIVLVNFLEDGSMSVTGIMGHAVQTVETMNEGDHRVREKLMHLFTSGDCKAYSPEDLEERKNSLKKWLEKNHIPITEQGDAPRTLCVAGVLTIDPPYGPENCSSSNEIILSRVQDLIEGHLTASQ
inactive: IRAK-1-4 Inhibitor I 0.035 | ibrutinib 0.021 | [1] 0.016 | ralimetinib 0.188 | [2] -0.03 | [3] -0.012 | [4] -0.226 | pinometostat 0.046 | [5] -0.004 | [6] 0.03 | [7] -0.049 | [8] -0.05 | [9] 0.014 | [10] 0.015 | Nexturastat A 0.134 | vemurafenib 0.073 | [11] -0.001 | [12] 0.008 | givinostat -0.088 | barasertib -0.053

HIST2H2BF isoform 2 (UniProt Q5QNW6)
inactive: IRAK-1-4 Inhibitor I -0.165 | ibrutinib 0.148 | [1] -0.054 | ralimetinib 0.162 | [2] 0 | [3] -0.047 | [4] 0.226 | pinometostat 0.422 | [5] 0.002 | [6] 0.601 | [7] -0.094 | [8] -0.034 | [9] -0.202 | [10] -0.009 | vemurafenib -0.284 | [11] 0.529 | [12] 0.1 | givinostat 0.331 | barasertib -0.157
active: Nexturastat A 0.78

FMC1 (UniProt Q96HJ9)
UniProt Q96HJ9, sequence (Q96HJ9 whole entry, looked up): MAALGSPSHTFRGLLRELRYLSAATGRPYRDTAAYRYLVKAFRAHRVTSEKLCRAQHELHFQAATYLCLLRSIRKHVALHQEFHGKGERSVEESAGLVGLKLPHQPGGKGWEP
inactive: IRAK-1-4 Inhibitor I -0.06 | ibrutinib 0.008 | [1] 0.066 | ralimetinib -0.098 | [2] -0.006 | [3] 0.01 | [4] 0.125 | pinometostat 0.047 | [5] -0.041 | [6] 0.02 | [7] -0.036 | [8] -0.029 | [9] 0.027 | [10] 0.004 | Nexturastat A -0.038 | vemurafenib -0.065 | [11] 0.014 | [12] -0.074 | givinostat -0.051 | barasertib 0.022

FKBP7 (UniProt Q9Y680)
UniProt Q9Y680, sequence (Q9Y680 whole entry, looked up): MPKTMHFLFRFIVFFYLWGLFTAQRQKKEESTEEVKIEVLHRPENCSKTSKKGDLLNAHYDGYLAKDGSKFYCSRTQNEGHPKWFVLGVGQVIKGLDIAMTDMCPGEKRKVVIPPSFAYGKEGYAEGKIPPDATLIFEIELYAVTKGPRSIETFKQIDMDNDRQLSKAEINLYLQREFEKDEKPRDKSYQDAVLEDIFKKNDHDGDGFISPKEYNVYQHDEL
inactive: IRAK-1-4 Inhibitor I 0.018 | ibrutinib 0.033 | [1] -0.031 | ralimetinib -0.033 | [2] 0.017 | [3] 0.055 | [4] -0.005 | pinometostat -0.059 | [5] -0.029 | [6] -0.022 | [7] -0.052 | [8] 0.001 | [9] -0.034 | [10] -0.074 | Nexturastat A 0.002 | vemurafenib -0.031 | [11] -0.097 | [12] -0.025 | givinostat 0.002 | barasertib 0.044

GNL1 (UniProt P36915)
UniProt P36915, sequence (P36915 whole entry, looked up): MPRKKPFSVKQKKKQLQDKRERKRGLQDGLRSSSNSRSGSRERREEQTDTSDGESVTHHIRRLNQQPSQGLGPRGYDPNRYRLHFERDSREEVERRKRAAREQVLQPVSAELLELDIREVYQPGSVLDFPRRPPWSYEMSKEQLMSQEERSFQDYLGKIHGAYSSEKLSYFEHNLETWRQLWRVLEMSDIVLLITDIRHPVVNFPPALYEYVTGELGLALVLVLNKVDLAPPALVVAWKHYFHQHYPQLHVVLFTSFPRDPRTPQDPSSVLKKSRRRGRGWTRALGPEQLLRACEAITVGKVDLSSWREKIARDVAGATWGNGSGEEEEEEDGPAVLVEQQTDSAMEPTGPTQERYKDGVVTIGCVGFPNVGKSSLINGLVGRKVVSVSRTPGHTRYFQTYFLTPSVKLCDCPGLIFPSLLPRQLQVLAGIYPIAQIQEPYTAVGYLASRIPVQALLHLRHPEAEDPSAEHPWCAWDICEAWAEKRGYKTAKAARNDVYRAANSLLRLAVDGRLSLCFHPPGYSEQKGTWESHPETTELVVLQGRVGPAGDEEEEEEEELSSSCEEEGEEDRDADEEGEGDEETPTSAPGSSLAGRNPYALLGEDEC
inactive: IRAK-1-4 Inhibitor I 0.07 | ibrutinib 0.037 | [1] 0.046 | ralimetinib 0.011 | [2] -0.063 | [3] -0.03 | [4] -0.014 | pinometostat -0.006 | [5] -0.037 | [6] -0.086 | [7] 0.019 | [8] -0.014 | [9] 0.032 | [10] 0.036 | Nexturastat A -0.031 | vemurafenib -0.01 | [11] 0.081 | [12] 0.002 | givinostat -0.033 | barasertib 0.017

FANCI (UniProt Q9NVI1)
UniProt Q9NVI1, sequence (Q9NVI1 whole entry, looked up): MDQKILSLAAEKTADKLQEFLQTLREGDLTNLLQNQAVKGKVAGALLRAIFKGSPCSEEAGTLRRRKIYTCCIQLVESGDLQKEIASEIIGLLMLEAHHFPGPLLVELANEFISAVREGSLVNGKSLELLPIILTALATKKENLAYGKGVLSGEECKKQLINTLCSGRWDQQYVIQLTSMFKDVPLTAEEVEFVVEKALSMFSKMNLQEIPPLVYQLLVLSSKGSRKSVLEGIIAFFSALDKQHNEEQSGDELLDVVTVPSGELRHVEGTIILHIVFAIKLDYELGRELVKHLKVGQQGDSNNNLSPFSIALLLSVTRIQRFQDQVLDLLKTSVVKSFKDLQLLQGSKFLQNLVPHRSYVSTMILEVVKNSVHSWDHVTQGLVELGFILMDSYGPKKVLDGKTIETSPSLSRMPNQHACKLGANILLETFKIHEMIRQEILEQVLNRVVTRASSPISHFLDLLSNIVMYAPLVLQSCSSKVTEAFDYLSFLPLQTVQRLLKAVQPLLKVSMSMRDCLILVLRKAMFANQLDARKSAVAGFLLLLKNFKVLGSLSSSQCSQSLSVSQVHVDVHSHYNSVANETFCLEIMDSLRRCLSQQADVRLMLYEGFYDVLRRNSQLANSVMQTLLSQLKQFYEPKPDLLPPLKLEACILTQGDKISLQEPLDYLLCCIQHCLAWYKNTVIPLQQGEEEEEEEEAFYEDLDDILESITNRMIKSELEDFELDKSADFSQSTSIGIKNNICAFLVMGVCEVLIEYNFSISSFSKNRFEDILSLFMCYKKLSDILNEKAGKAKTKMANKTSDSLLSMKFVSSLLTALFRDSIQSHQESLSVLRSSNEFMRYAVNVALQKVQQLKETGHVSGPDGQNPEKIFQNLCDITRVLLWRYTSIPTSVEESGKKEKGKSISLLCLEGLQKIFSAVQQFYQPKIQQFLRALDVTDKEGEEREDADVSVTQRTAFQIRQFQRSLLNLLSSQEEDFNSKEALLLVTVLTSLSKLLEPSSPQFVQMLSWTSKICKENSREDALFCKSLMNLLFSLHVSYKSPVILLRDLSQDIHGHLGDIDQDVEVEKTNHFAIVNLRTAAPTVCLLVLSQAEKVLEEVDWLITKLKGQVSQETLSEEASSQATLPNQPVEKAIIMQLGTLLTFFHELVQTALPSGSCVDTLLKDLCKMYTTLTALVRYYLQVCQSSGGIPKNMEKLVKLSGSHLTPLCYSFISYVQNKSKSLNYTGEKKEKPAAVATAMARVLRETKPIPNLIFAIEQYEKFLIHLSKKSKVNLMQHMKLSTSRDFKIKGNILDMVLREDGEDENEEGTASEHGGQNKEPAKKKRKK
active: [3] -0.377
inactive: IRAK-1-4 Inhibitor I -0.043 | ibrutinib -0.082 | [1] -0.148 | ralimetinib -0.008 | [2] -0.146 | [4] -0.136 | pinometostat 0.006 | [5] -0.038 | [6] -0.098 | [7] 0.012 | [8] 0.018 | [9] 0.01 | [10] 0.046 | Nexturastat A -0.054 | vemurafenib 0.016 | [11] 0.087 | [12] 0.009 | givinostat 0.043 | barasertib 0.029

HP1BP3 (UniProt Q5SSJ5)
UniProt Q5SSJ5, sequence (Q5SSJ5 whole entry, looked up): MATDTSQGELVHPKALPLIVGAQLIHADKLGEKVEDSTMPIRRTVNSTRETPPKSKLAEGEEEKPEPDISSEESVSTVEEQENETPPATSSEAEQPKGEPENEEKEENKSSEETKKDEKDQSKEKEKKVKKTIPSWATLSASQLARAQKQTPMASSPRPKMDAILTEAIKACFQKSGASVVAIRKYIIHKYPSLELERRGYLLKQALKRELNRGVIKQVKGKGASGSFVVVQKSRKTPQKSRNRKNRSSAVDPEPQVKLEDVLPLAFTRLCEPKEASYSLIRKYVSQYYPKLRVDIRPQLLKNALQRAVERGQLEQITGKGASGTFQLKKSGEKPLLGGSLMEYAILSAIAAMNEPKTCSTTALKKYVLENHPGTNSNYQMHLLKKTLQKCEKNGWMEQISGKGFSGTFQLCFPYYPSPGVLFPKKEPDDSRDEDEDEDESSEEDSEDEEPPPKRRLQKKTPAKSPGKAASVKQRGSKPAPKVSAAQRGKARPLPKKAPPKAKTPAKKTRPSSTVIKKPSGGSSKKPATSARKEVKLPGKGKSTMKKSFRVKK
inactive: IRAK-1-4 Inhibitor I -0.097 | ibrutinib 0.003 | [1] 0.051 | ralimetinib 0.089 | [2] -0.013 | [3] -0.031 | [4] 0.063 | pinometostat 0.092 | [5] -0.139 | [7] 0.03 | [8] -0.026 | [9] -0.025 | [10] 0.017 | Nexturastat A 0.108 | vemurafenib -0.014 | [11] 0.018 | [12] -0.001 | givinostat 0.031 | barasertib -0.129
active: [6] -0.387

GTF3C4 (UniProt Q9UKN8)
inactive: IRAK-1-4 Inhibitor I -0.002 | ibrutinib 0.032 | [1] -0.051 | ralimetinib -0.045 | [2] 0.035 | [3] 0.038 | [4] 0.035 | pinometostat 0 | [5] -0.047 | [6] -0.041 | [7] -0.025 | [8] -0.027 | [9] 0.038 | [10] 0.008 | Nexturastat A -0.052 | vemurafenib 0.032 | [11] 0.045 | [12] 0.033 | givinostat -0.007 | barasertib 0.003
